± gives the standard deviation of the averaged measurements. Over roughly 33,000 sequences, “E-score (rank enrichment, -0.5 to 0.5)” has its median near -0.0028; the highest 2% begin near 0.23. This excerpt belongs to a sample that is enriched for the highest values.
Each sequence was assayed on 2Sb-muMax20 (muMax20 with two 1,3-bis(methyl)benzene Cys staples, A13C/A17C and Q88C/A92C, C-terminal Lys) (assay: PBM 8-mer E-score (E-score (rank enrichment, -0.5 to 0.5)); higher = stronger preferential binding).
Procedure: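 Protein binding microarray (universal PBM chip covering all 10-mers in fixed probe flanks) with chemically synthesized human Max(13-93) bHLH-LZ analogs (not full-length Max) bearing noncanonical residues (hArg, Tha, Aib, Nle at 65) and aromatic Cys staples. Read-out per 8-mer (and its reverse complement): E-score (rank-based enrichment, -0.5 to 0.5) and Z-score of median probe intensity.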

| Sequence | PBM 8-mer E-score |
| --- | --- |
| AAGCCCAA | 0.14 ± 0.085 |
| AGAAATTC | 0.0899 ± 0.038 |
| CAAAATTA | 0.108 ± 0.0041 |
| GCATATGA | 0.174 ± 0.045 |
| AAAGTTAT | 0.0271 ± 0.025 |
| AACAAGTA | -0.0361 ± 0.0029 |
| ACCCATCA | 0.114 ± 0.044 |
| ACGCATAG | -0.0652 ± 0.023 |
| AACGTGCA | 0.0984 ± 0.068 |
| GAATGCTA | -0.216 ± 0.036 |
| GTATTGAA | 0.0851 ± 0.057 |
| AAAATGCA | 0.127 ± 0.02 |
| ATCTGTCC | 0.0828 ± 0.032 |
| AATCCCAA | 0.158 ± 0.025 |
| ATACAGTC | -0.00634 ± 0.095 |
| TGCGAGCA | 0.146 ± 0.052 |
| CGTCCACC | -0.0444 ± 0.07 |
| AGAACCAG | -0.11 ± 0.019 |
| ATAGGGAA | 0.0733 ± 0.043 |
| AGAACAAA | 0.13 ± 0.046 |
| AGCCCACG | 0.0705 ± 0.024 |
| AATAAAAG | 0.241 ± 0.065 |

| Sequence | PBM 8-mer E-score |
| --- | --- |
| CTAAAGTA | -0.0474 ± 0.011 |
| CCGAGCCA | -0.115 ± 0.0049 |
| CACACGTA | 0.127 ± 0.0021 |
| ATTACAAC | 0.1 ± 0.033 |
| AAATAGAC | 0.235 ± 0.0036 |
| CGGTCACG | -0.188 ± 0.076 |
| ATTTGTTC | 0.15 ± 0.058 |
| GAGATGCA | 0.113 ± 0.076 |
| TAACGCGA | 0.0123 ± 0.0097 |
| GTAGGGGA | 0.24 ± 0.067 |
| ATTCCCCC | -0.0763 ± 0.046 |
| CATCATAA | 0.142 ± 0.0093 |
| AGCTCTAG | -0.0829 ± 0.017 |
| ATCCCACC | 0.193 ± 0.054 |
| GCGCGCGC | 0.3223 ± 0.00078 |
| ATTGATGG | 0.254 ± 0.0094 |
| AGGCGCTA | -0.116 ± 0.03 |
| CAGTCCTC | 0.00033 ± 0.011 |
| CCGTATGC | -0.07 ± 0.043 |
| CTATGGTC | -0.0714 ± 0.011 |
| ATTGCTAA | -0.034 ± 0.043 |
| AAAGTGTA | 0.185 ± 0.019 |

| Sequence | PBM 8-mer E-score |
| --- | --- |
| ACATACAT | 0.273 ± 0.025 |
| CAAAACTA | 0.062 ± 0.059 |
| AAACCCCA | 0.232 ± 0.033 |
| AAGACCCA | 0.042 ± 0.021 |
| CTGATACA | -0.049 ± 0.059 |
| AAGGGAGG | 0.0917 ± 0.039 |
| AGCAGCGA | -0.182 ± 0.0055 |
| ACATATCA | 0.2689 ± 0.00057 |
| ATACTTTA | 0.254 ± 0.079 |
| ATATTACA | 0.173 ± 0.13 |
| AAACGACC | 0.115 ± 0.032 |
| CCCTCACC | 0.0586 ± 0.062 |
| CACATTAG | -0.00967 ± 0.014 |
| ACGATGAG | 0.0498 ± 0.025 |
| CAAAGCAA | 0.173 ± 0.058 |
| CACGTGAC | 0.386 ± 0.011 |
| AGGCACAG | -0.103 ± 0.026 |
| AAAAGTAA | 0.0725 ± 0.087 |
| CCACGTGG | 0.46 ± 0.0066 |
| AGCACCTC | 0.00592 ± 0.042 |
| ACATGCAC | 0.0993 ± 0.062 |
| ATGACTGC | 0.00213 ± 0.035 |

| Sequence | PBM 8-mer E-score |
| --- | --- |
| CATGTTTC | 0.05 ± 0.033 |
| TATAATCA | 0.263 ± 0.0093 |
| AATTTGGA | 0.0432 ± 0.015 |
| TACCCCCA | -0.0172 ± 0.023 |
| AGTTGGGA | -0.0331 ± 0.025 |
| ACCATAAC | 0.1 ± 0.012 |
| AAGTTTAT | 0.263 ± 0.011 |
| CCCCCATA | 0.0403 ± 0.02 |
| GAATATTC | 0.166 ± 0.09 |
| CGCCCCAC | 0.253 ± 0.11 |
| ATTCCGTA | -0.178 ± 0.0038 |
| GCAGAAAA | 0.0213 ± 0.046 |
| GACATAGA | -0.0561 ± 0.027 |
| AGGGAAAG | 0.06 ± 0.037 |
| CCGAATTA | -0.0865 ± 0.076 |
| ATTACTAC | 0.296 ± 0.011 |
| ATGGCCGC | -0.0812 ± 0.007 |
| ATATCGAC | 0.0358 ± 0.012 |
| AACTTTGT | 0.12 ± 0.0076 |
| ACATCATA | 0.243 ± 0.0089 |
| AATCACAG | -0.0581 ± 0.1 |
| GGTATAGA | 0.0611 ± 0.0045 |

| Sequence | PBM 8-mer E-score |
| --- | --- |
| GCCCACAC | 0.0967 ± 0.059 |
| ATATGGGA | 0.13 ± 0.017 |
| ATGTGATG | 0.108 ± 0.053 |
| ACATATAT | 0.255 ± 0.024 |
| GAATAGCA | 0.146 ± 0.046 |
| AAGTGCCC | 0.0017 ± 0.086 |
| ACGTGCAC | 0.281 ± 0.028 |
| AATGTTGA | 0.0172 ± 0.078 |
| CCCCAACA | 0.256 ± 0.061 |
| GAATAACA | 0.186 ± 0.011 |
| CCGATCAG | -0.247 ± 0.028 |
| ATATTCAC | 0.193 ± 0.047 |
| GCGAGACA | -0.0901 ± 0.089 |
| AGTCAATA | 0.09 ± 0.0033 |
| ATAAATAC | 0.288 ± 0.028 |
| CACCCCAA | 0.292 ± 0.059 |
| GACATCTA | -0.1 ± 0.066 |
| ACTAATAC | 0.188 ± 0.061 |
| CCATACCG | 0.0521 ± 0.016 |
| ATGAAGGA | 0.0372 ± 0.02 |
| GTACGCAA | -0.0811 ± 0.049 |
| AAAGGGGA | 0.101 ± 0.002 |
